# This is a sample that favours compounds with a hit; in the whole collection about 2.5% have one here.
# MCL1-BIM inh: disrupts human MCL1 binding to BIM-BH3 peptide; Q07820; inhibition, % at 10.9 µM; GST-MCL1 / FITC-Bim-BH3 fluorescence polarization; AID 2057; 0.68% of 320,000 active;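 active = inhibition above the mean inhibition of all tested compounds plus 3 SD, set per campaign, cut at about 40% in these data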;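 also: 0% = DMSO wells and 100% = unlabeled Bim-BH3 peptide control; higher means more loss of mP so more displacement of Bim peptide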
# 14-3-3 Bad PPI: disrupts binding of bovine 14-3-3 zeta to phospho-Bad peptide. TR-FRET 14-3-3zeta/Dy647-pBad peptide displacement, 1 h. inhibition, % at 21.7 µM. 0.71% of 220,000 active. AID 781;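 active = inhibition above about 70%, limit read from the data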;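 also: 0% = full 14-3-3 plus peptide FRET controls and 100% = background without 14-3-3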
# Target sequence (P63103 whole entry, looked up): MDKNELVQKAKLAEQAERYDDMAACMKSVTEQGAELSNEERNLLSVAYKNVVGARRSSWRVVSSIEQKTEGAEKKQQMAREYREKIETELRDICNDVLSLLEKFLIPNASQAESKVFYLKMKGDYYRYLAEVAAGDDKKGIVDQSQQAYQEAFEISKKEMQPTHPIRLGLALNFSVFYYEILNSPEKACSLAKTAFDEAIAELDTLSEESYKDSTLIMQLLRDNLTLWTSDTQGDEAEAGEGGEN
# Mcl1 Noxa PPI: Mcl-1/Noxa interaction inhibition; TR-FRET Mcl-1/Noxa peptide binding, 2 h; inhibition, % at 21.7 µM; 1.5% of 220,000 active; AID 1022;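 active = compounds that cut the protein-peptide binding signal by more than 50% relative to plate controls in a single-dose test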;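 also: His-tagged Mcl-1 with rhodamine Noxa BH3 peptide and terbium anti-His antibody; 0% = Mcl-1 plus Noxa peptide wells and 100% = peptide-only wells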
# Bim-Mcl-1: disrupts Bim peptide binding to human Mcl-1. Q07820. Bead-based flow cytometry, Bim peptide-Mcl-1 binding. inhibition, % at 10 µM. 0.1% of 190,000 active; in the data active = inhibition above about 40%;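 also: 0% = no compound tracer wells and 100% = peptide blocker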
# Mcl1-Bid inh: Mcl-1/Bid interaction inhibition | inhibition, % at 21.7 µM | TR-FRET Mcl-1/Bid-Dy647 peptide binding, 1536-well | 0.97% of 220,000 active;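 active = compounds that cut the binding signal by more than half at the single screening dose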;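 also: His-tagged Mcl-1 with europium anti-His antibody binding Bid BH3 peptide; 0% = Mcl-1 plus peptide wells and 100% = peptide-only wells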
# BCLXL inh confirm: Bcl-xL (human) inhibition, MCL1 counter-screen confirmation; shares compounds with MCL1-BIM inh; GST-Bcl-xL / FITC-Bim BH3 peptide FP binding; inhibition, % at 10.9 µM; 54% of 1,700 active; AID 2166;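 active = inhibition above a cutoff equal to the mean inhibition of all tested compounds plus 3 SD, cut at about 30% in these data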;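 also: 0% = DMSO wells and 100% = unlabeled Bim BH3 control peptide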
# Target sequence (Q07817 whole entry, looked up): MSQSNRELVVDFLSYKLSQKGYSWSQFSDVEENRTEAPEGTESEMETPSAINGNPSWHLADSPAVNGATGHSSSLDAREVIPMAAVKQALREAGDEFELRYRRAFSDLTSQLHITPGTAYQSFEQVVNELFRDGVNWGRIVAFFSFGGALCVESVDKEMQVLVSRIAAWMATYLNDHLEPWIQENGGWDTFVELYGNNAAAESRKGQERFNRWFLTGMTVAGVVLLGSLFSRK
# MCL1 BIM confirm: MCL1-BIM-BH3 interaction inhibition, confirmation; shares compounds with MCL1-BIM inh; 61% of 1,700 active; GST-MCL1 / FITC-Bim-BH3 fluorescence polarization; inhibition, % at 10.9 µM;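 active = inhibition above the average of all tested compounds plus 3 SD, cut at about 40% in these data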;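 also: 0% = DMSO wells and 100% = unlabeled Bim-BH3 control peptide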
# * marks the source's active call; other numbers are inactive results; · = not tested or not shown; + = active, no number; [ ] = another dose, or the depositor's remark.
SMILES,MCL1-BIM inh,14-3-3 Bad PPI,Mcl1 Noxa PPI,Bim-Mcl-1,Mcl1-Bid inh,BCLXL inh confirm,MCL1 BIM confirm
O=C(O)CCNc1ccc(NCCC(=O)O)c2c1C(=O)c1ccccc1C2=O,153.9*,·,·,·,·,101.6*,129.9*
CC1=Nc2ccccc2/C1=C\c1nc(-c2ccc(F)cc2)oc1O,+,-0.6,1.6,-2.0,-21.6,91.6*,141.4*
C=CCOc1ccc(/C=C2\SC(=Nc3cccnc3)NC2=O)cc1,64.0*,22.1,36.7,·,-4.4,65.2*,74.0*
COc1ccc(OC)c(-c2c3cc(O)c(=O)cc-3oc3cc(O)c(O)cc23)c1,118.4*,74.6*[fluorescence artefact?],90.9*,-116.0,-1.0,120.3*,133.4*
CSc1c(C#N)c(N)nc2sc(C(=O)c3ccccc3)c(N)c12,58.3*,-0.9,6.4,·,-38.1,70.9*,87.2*
COc1ccc(C2C=C(c3ccccc3)Nc3nnnn32)cc1 (configuration not stated),8.1,-8.9,-5.2,-2.0,-1.1,·,·
O=C(COC(=O)c1ccc(Br)cc1)NCc1ccccc1,7.7,5.8,10.3,-1.0,-14.0,·,·
COc1ccccc1CNCC(=O)Nc1ccc(N(C)C)cc1,86.2*,·,·,·,·,61.4*,60.8*
CCN(CC)C(=O)C1c2ccccc2Oc2ccccc21,+,·,·,·,·,90.5*,125.5*
CCOC(=O)Nc1ccc2c(c1)N(C(=O)N1CCN(C)CC1)c1ccccc1CC2,4.5,1.5,37.8,-2.0,18.4,·,·
O=C(Nc1cccc(OC(=O)c2ccc(Br)o2)c1)c1ccccc1,7.4,·,·,·,·,·,·
Oc1ccc(-c2nc3ccccc3s2)c(O)c1,6.4,7.6,37.4,·,3.7,·,·
Cc1ccc(-c2nn3c(=O)c(C)nnc3s2)cc1,-0.2,20.5,25.5,-4.0,28.3,·,·
CCCn1c(SCc2nc(-c3cccs3)no2)nnc1-c1ccncc1,-2.4,-11.7,12.7,-2.0,5.0,·,·
CCCn1nnnc1SCC(=O)N1CCN(C(=O)c2ccco2)CC1,-6.9,-6.8,-1.3,-2.0,-14.9,·,·
CCOC(=O)N1CCN(C(=O)c2ccc(OC)c(OC)c2)CC1,-2.3,-7.5,11.3,-1.0,-38.3,·,·
O=C(c1ccccc1)n1ccc(-c2cccs2)n1,-0.8,1.1,-18.6,·,-7.8,·,·
Cc1csc(NC(=O)CCn2c(=O)oc3ccc(Cl)cc32)n1,2.0,·,·,·,·,·,·
O=C(NCCN1CCOCC1)C(=O)NCC1OCCCN1S(=O)(=O)c1ccc(F)cc1 (configuration not stated),3.0,·,·,·,·,·,·
Cc1ccc(C)n1-c1ccc(C(=O)O)cc1,44.7*,-1.9,61.9*,-3.0,-47.8,21.4,40.8*
Cc1ccc2c(c1)c(=O)c1c3n2CCN(C(=O)CCl)C3CC1 (configuration not stated),54.8*,1.9,22.1,2.0,-0.9,30.4*,43.8*
COc1cccc(NC(=O)CN(C)C(=O)CSc2nc3ccccc3s2)c1,-5.0,·,·,·,·,·,·
NS(=O)(=O)c1cccc(NC(=O)CN2CCc3ccccc32)c1,76.9*,-17.6,21.0,2.0,-33.2,6.0,0.3
O=c1oc(-c2ccc(Br)o2)nc2ccccc12,97.7*,0.4,37.1,-13.0,26.1,-2.0,12.8
Cc1cc(C(=O)N/N=C/c2ccc(C)s2)n[nH]1,0.0,·,·,·,·,·,·
N#Cc1c(-c2ccc([N+](=O)[O-])cc2)nc2n(c1=O)CCS2,2.5,·,·,·,·,·,·
CC(C)CCN1C(=O)c2cccc3c(N)ccc(c23)C1=O,+,·,·,·,·,145.4*,164.3*
Cc1ccc(N2C(=O)c3cccc4c(N5CCN(C)CC5)ccc(c34)C2=O)c2cccnc12,+,0.1,-4.5,0.0,-3.3,+,+
Oc1cccc2cc3cccc(O)c3c(O)c12,50.8*,-13.1,97.3*,1.0,-6.4,43.4*,49.8*
CC1(OC(=O)c2cccs2)C(=O)C=C2C=C(c3ccsc3)OC=C2C1=O (configuration not stated),27.3,·,·,·,·,·,·

# Screens: PubChem BioAssay, several laboratories
